# PubChem BioAssay (Tox21)
# Where “and” joins values, the source holds several entries; their conditions need not be identical. Equal values may be shown once. Inconclusive results are not listed. Where a call stands in place of a potency, no number is given. More than one record can exist for a structure, and the calls need not agree. Calls of active or inactive are those of the source. Unless noted, calls follow the shape of the dose curve; as a rule, active = well fitted curve in the direction sought with a large enough effect in the repeat runs; inconclusive = weak or mixed curves; inactive = no such curve, though single readings can be large; an effect the other way counts as inactive or inconclusive.
# Key:
# [1] = qHTS assay to identify small molecule antagonists of the glucocorticoid receptor (GR) signaling pathway - cell viability counter screen (AID 720693); also: nearly all actives have a fitted effect of over 55% in size
# [2] = qHTS assay for identifying genotoxic compounds that show differential cytotoxicity against isogenic chicken DT40 cell lines with known DNA damage response pathways - wild type cell line (AID 743012); also: nearly all actives have a fitted effect of over 60% in size; also: potency is read from the fitted curve at half-maximal effect
# Procedure, shortened: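 Viability of DNA repair-proficient chicken DT40 cells was assessed by CellTiter-Glo luminescence following 40 h compound exposure at 37 C/5% CO2.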
# [3] = qHTS assay for identifying genotoxic compounds that show differential cytotoxicity against isogenic chicken DT40 cell lines with known DNA damage response pathways - Rad54/Ku70 mutant cell line (AID 743015); also: nearly all actives have a fitted effect of over 60% in size; also: potency is read from the fitted curve at half-maximal effect
# [4] = qHTS assay to identify small molecule antagonists of the androgen receptor (AR) signaling pathway - cell viability counter screen (AID 743033; also: nearly all actives have a fitted effect of over 45% in size; also: potency is read from the fitted curve at half-maximal effect)
# [5] = qHTS assay to identify small molecule antagonists of the androgen receptor (AR) signaling pathway using the MDA cell line - cell viability counter screen (AID 743041; also: nearly all actives have a fitted effect of over 45% in size; also: potency is read from the fitted curve at half-maximal effect)
# Procedure, shortened: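 qHTS viability read-out; MDA-kb2 AR-luc; R1881-stimulated; 16 h exposure at 37C, 0% CO2; CellTiter-Fluor, 30 min; fluorescence intensity.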
# [6] = qHTS assay for identifying genotoxic compounds that show differential cytotoxicity against isogenic chicken DT40 cell lines with known DNA damage response pathways - Rev3 mutant cell line (AID 743014); also: nearly all actives have a fitted effect of over 55% in size; also: potency is read from the fitted curve at half-maximal effect
# [7] = target: Androgen receptor (Homo sapiens) (UniProt P10275); experiment: qHTS assay to identify small molecule antagonists of the androgen receptor (AR) signaling pathway (AID 743035; active = well fitted inhibition curve with a large enough effect in the signal ratio in the repeat runs, not every such curve was filed as active; the % refers to the signal ratio)
# Procedure, shortened: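 Reporter HEK293 cells were exposed to compounds and R1881 overnight (16 h, 37C); beta-lactamase activity was then quantified by FRET fluorescence.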
# [8] = target: Androgen receptor (Homo sapiens) (UniProt P10275); experiment: qHTS assay to identify small molecule agonists of the androgen receptor (AR) signaling pathway (AID 743036; active = well fitted activation curve with a large enough effect in the signal ratio in the repeat runs, with a control signal flat, not every such curve was filed as active; the % refers to the signal ratio)
# Procedure, shortened: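 Reporter line: GeneBLAzer AR-UAS-bla-GripTite (HEK293). Steps: plate cells, 4 h rest, add compounds, 16 h at 37C, add LiveBLAzer B/G substrate, 2 h at RT, read fluorescence.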
# [9] = target: Androgen receptor (Homo sapiens) (UniProt P10275); experiment: qHTS assay to identify small molecule agonists of the androgen receptor (AR) signaling pathway using the MDA cell line (AID 743040; also: nearly all actives have a fitted effect of over 20% in size)
# Procedure, shortened: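 Agonist activity is measured as luciferase luminescence in human MDA-kb2 cells whose MMTV reporter responds to both AR and GR. Compounds in DMSO incubate 16 h at 37C, 0% CO2, and ONE-Glo is read after 30 min.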
# [10] = target: Androgen receptor (Homo sapiens) (UniProt P10275); experiment: qHTS assay to identify small molecule antagonists of the androgen receptor (AR) signaling pathway using the MDA cell line (AID 743042; also: potency is read from the fitted curve at half-maximal effect; nearly all actives have a fitted effect of over 55% in size)
# Procedure, shortened: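 MDA-kb2 cells (human breast carcinoma, stably carrying an MMTV-luciferase reporter responsive to AR and GR) were plated at 3,000 cells/well and preincubated 5 hr at 37C, then given compound plus R1881 agonist for 16 h. ONE-Glo luminescence was read.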
# Sequence of Androgen receptor (Homo sapiens) (P10275 whole entry, looked up): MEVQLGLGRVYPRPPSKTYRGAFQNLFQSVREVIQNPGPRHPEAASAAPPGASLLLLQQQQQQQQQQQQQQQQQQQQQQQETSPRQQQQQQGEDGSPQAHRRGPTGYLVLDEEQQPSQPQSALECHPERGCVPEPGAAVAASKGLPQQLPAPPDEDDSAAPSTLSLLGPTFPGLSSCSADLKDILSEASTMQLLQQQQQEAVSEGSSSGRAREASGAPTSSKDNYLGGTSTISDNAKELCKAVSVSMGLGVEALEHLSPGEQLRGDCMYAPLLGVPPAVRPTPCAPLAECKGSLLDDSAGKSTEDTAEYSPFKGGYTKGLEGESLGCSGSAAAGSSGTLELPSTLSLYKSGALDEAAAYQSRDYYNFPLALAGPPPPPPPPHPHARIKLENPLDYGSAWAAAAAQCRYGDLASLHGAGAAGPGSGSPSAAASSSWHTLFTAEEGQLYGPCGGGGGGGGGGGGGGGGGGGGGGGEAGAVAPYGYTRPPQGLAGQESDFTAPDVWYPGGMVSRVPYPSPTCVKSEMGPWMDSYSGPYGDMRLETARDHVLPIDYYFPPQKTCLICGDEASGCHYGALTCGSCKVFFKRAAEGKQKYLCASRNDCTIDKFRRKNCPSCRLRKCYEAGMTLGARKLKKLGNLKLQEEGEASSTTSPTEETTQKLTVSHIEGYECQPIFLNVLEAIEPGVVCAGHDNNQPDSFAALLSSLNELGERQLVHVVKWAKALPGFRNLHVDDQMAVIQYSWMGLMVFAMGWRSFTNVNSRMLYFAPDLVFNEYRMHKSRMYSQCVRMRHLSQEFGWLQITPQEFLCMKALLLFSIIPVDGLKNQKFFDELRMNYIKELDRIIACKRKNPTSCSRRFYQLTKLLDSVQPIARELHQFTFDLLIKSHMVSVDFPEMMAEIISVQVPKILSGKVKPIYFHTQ
smiles,measurement,setting,value
CC1(C)O[C@@H]2C[C@H]3[C@@H]4C[C@H](F)C5=CC(=O)C=C[C@]5(C)[C@@]4(F)[C@@H](O)C[C@]3(C)[C@]2(C(=O)CO)O1,Potency,[1],inactive
same,Potency,[2],inactive
same,Potency,[3],inactive
same,Potency,[4],inactive
same,Potency,[5],inactive
C1CN(SSN2CCOCC2)CCO1,Potency,[1],inactive
same,Potency,[2],27.3 µM (active)
same,Potency,[3],19.3 µM (active)
same,Potency,[5],inactive
CC(C)[N+](C)(CCOC(=O)C1c2ccccc2Oc2ccccc21)C(C)C,Potency,[1],inactive
same,Potency,[2],inactive
same,Potency,[3],inactive
same,Potency,[4],inactive
same,Potency,[5],inactive
CCCCCCCCCCC(CO)CCCCCCCC (centres undefined),Potency,[1],inactive
same,Potency,[2],inactive
same,Potency,[3],inactive
same,Potency,[4],inactive
same,Potency,[5],inactive
COC(=O)C(C)Oc1ccc(Oc2ncc(C(F)(F)F)cc2Cl)cc1 (centres undefined),Potency,[1],inactive
same,Potency,[6],54.5 µM (active)
same,Potency,[4],inactive
same,Potency,[5],inactive
C=C[C@H]1CN2CC[C@H]1C[C@@H]2[C@@H](O)c1ccnc2ccc(OC)cc12,Potency,[1],inactive
same,Potency,[2],29.8 µM (active)
same,Potency,[3],29.8 µM (active) and 60.1 µM (active)
same,Potency,[4],inactive
same,Potency,[5],inactive
C1COCCN1,Potency,[1],inactive
same,Potency,[2],inactive
same,Potency,[3],inactive
same,Potency,[4],inactive
same,Potency,[5],inactive
CC/C(=C(/CC)c1ccc(O)cc1)c1ccc(O)cc1,Potency,[2],26.6 µM (active) and 30.4 µM (active) and 17.2 µM (active)
same,Potency,[6],29.8 µM (active) and 27.3 µM (active)
same,Potency,[3],26.6 µM (active) and 27.3 µM (active)
same,Potency,[4],inactive and 48.6 µM (active)
same,Potency,[5],inactive
COc1ccc(-c2coc3cc(O)cc(O)c3c2=O)cc1,Potency,[2],54.5 µM (active)
same,Potency,[3],27.3 µM (active)
same,Potency,[5],inactive
COC(=O)c1ccc(C)cc1,Potency,[1],inactive
same,Potency,[2],inactive
same,Potency,[3],inactive
same,Potency,[4],inactive
same,Potency,[5],inactive
Oc1ccc(C(c2ccc(O)cc2)C(Cl)(Cl)Cl)cc1,Potency,[2],24.3 µM (active)
same,Potency,[6],60.9 µM (active) and 48.6 µM (active)
same,Potency,[3],60.9 µM (active) and 19.3 µM (active)
same,Potency,[4],49 µM (active)
same,Potency,[5],inactive
CC(=O)O[C@]1(C(C)=O)CC[C@H]2[C@@H]3C=C(C)C4=CC(=O)CC[C@]4(C)[C@H]3CC[C@@]21C,Potency,[1],inactive
same,Potency,[2],11.4 µM (active) and 13.7 µM (active)
same,Potency,[3],15.4 µM (active)
same,Potency,[4],inactive
same,Potency,[5],inactive
NCCN,Potency,[1],inactive
same,Potency,[4],inactive
same,Potency,[5],inactive
CC(C)=CCO,Potency,[1],inactive
same,Potency,[2],inactive
same,Potency,[3],inactive
same,Potency,[4],inactive
same,Potency,[5],inactive
CC(=O)Oc1ccc(C(c2ccc(OC(C)=O)cc2)c2ccccn2)cc1,Potency,[1],inactive
same,Potency,[2],23.7 µM (active) and inactive
same,Potency,[4],inactive
same,Potency,[7],inactive
same,outcome,[8],inactive
same,Potency,[9],inactive
same,Potency,[10],0.765 µM (active)
CC(=O)Oc1c(C)c(C)c2c(c1C)CC[C@@](C)(CCC[C@H](C)CCC[C@H](C)CCCC(C)C)O2,Potency,[1],inactive
same,Potency,[4],inactive
same,Potency,[5],inactive
O=S1(=O)CCCO1,Potency,[1],inactive
same,Potency,[2],inactive
same,Potency,[3],inactive
same,Potency,[4],inactive
same,Potency,[5],inactive
C=CCCCCCCCCCC,Potency,[1],inactive
same,Potency,[2],inactive
same,Potency,[3],inactive
same,Potency,[4],inactive
same,Potency,[5],inactive
CC(=O)[C@H]1CC[C@H]2[C@@H]3CC=C4C[C@@H](O)CC[C@]4(C)[C@H]3CC[C@]12C,Potency,[1],inactive
same,Potency,[2],inactive
same,Potency,[3],inactive
same,Potency,[4],inactive
same,Potency,[5],inactive
O=C(O)COCCN1CCN(C(c2ccccc2)c2ccc(Cl)cc2)CC1 (centres undefined),Potency,[1],inactive
same,Potency,[4],inactive
same,Potency,[5],inactive
CN(C)/N=N/c1nc[nH]c1C(N)=O,Potency,[1],inactive
same,Potency,[2],inactive
same,Potency,[3],62 µM (active)
same,Potency,[4],inactive
same,Potency,[5],inactive
COc1ccc(C(=O)c2ccccc2O)c(O)c1,Potency,[1],inactive
same,Potency,[2],inactive
same,Potency,[3],inactive
same,Potency,[4],inactive
same,Potency,[5],inactive
ClC/C=C/CCl,Potency,[1],inactive
same,Potency,[2],inactive
same,Potency,[3],inactive
same,Potency,[4],inactive
same,Potency,[5],inactive
Cc1ccc2c(c1)C(=O)OC2=O,Potency,[1],inactive
same,Potency,[2],inactive
same,Potency,[3],inactive
same,Potency,[4],inactive
same,Potency,[5],inactive
C=CCOC(=O)C(=C)C,Potency,[1],inactive
same,Potency,[2],inactive
same,Potency,[3],inactive
same,Potency,[4],inactive
same,Potency,[5],inactive
CC(=O)[C@@]1(O)CC[C@H]2[C@@H]3C[C@H](C)C4=CC(=O)C=C[C@]4(C)[C@@]3(F)[C@@H](O)C[C@@]21C,Potency,[1],inactive
same,Potency,[2],inactive
same,Potency,[3],43.3 µM (active)
same,Potency,[4],inactive
same,Potency,[5],inactive
FC(F)(F)C(Cl)Br (centres undefined),Potency,[1],inactive
same,Potency,[2],inactive
same,Potency,[3],inactive
same,Potency,[4],inactive
same,Potency,[5],inactive
Nc1ccc2c(c1)C(=O)c1ccccc1C2=O,Potency,[1],inactive
same,Potency,[6],60 µM (active) and inactive
same,Potency,[3],9.51 µM (active) and 12.2 µM (active)
same,Potency,[4],48.1 µM (active) and inactive
same,Potency,[5],inactive
CC/C=C\C/C=C\C/C=C\CCCCCCCC(=O)O,Potency,[1],inactive
same,Potency,[2],inactive
same,Potency,[3],inactive and 60.6 µM (active)
same,Potency,[4],inactive
same,Potency,[5],inactive
C=C[C@@]1(C)CC(=O)[C@]2(O)[C@@]3(C)[C@@H](O)CCC(C)(C)[C@@H]3[C@H](O)[C@H](OC(C)=O)[C@@]2(C)O1,Potency,[1],inactive
same,Potency,[2],26.6 µM (active) and 30.6 µM (active)
same,Potency,[3],23.7 µM (active) and 24.3 µM (active)
same,Potency,[5],26.6 µM (active) and 38.6 µM (active)
CN(C)CCCN1c2ccccc2Sc2ccc(Cl)cc21,Potency,[2],9.44 µM (active) and 13.7 µM (active)
same,Potency,[6],9.44 µM (active) and 27.3 µM (active)
same,Potency,[3],11.9 µM (active) and 19.3 µM (active)
same,Potency,[4],24.5 µM (active)
same,Potency,[5],68.6 µM (active)
Cc1ccc(C)c(O)c1,Potency,[1],inactive
same,Potency,[2],inactive
same,Potency,[3],inactive
same,Potency,[4],inactive
same,Potency,[5],inactive
Cc1ccc(/C(=C\CN2CCCC2)c2ccccn2)cc1,Potency,[1],inactive
same,Potency,[2],26.6 µM (active) and 57.3 µM (active)
same,Potency,[3],23.7 µM (active) and 64.3 µM (active)
same,Potency,[4],inactive
same,Potency,[5],inactive
C[C@]12C=CC(=O)C=C1CC[C@H]1[C@@H]3C[C@@H](O)[C@](O)(C(=O)CO)[C@@]3(C)C[C@H](O)[C@@]12F,Potency,[1],inactive
same,Potency,[2],68.6 µM (active)
same,Potency,[3],48.6 µM (active)
same,Potency,[4],inactive
same,Potency,[5],inactive
Nc1cc(Cl)c(N)c(Cl)c1,Potency,[1],inactive
same,Potency,[4],inactive
same,Potency,[5],inactive
Cc1ccc([N+](=O)[O-])c(C)c1,Potency,[1],inactive
same,Potency,[2],inactive
same,Potency,[3],inactive
same,Potency,[4],inactive
same,Potency,[5],inactive
